Assay results published in the supplement of paper PMC10849652.
Of roughly 8,800 targets only a part is listed; those with a hit were picked by preference. About 0.5% of all pairs of compound and target were hits.

How the values were obtained:
Assay in all cases: log2 fold change, soluble protein after heating vs DMSO (PISA); higher = thermal stabilisation; K562 lysate, 10 uM; active = over 0.2 and 3.5 SD of the protein, either way, in both replicates (recomputed)
ibrutinib = compound: C=CC(=O)N1CCC[C@@H](n2nc(-c3ccc(Oc4ccccc4)cc3)c3c(N)ncnc32)C1 [ibrutinib]
How it was run: (§1)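 Thermal stability, expressed as log-two fold change relative to solvent controls, is given from duplicates. Crude K562 extract in PBS pH 7.4 with 1 mM MgCl2, at 1 mg/mL protein, was treated with 10 μM compound for 30 min and heated in aliquots for 3 min across 48°C-58°C. After pooling, adjustment to 0.5% NP-40 at 4°C and centrifugation at 21,000xg for 90 min, supernatant protein was measured by TMTpro 16plex LC-MS/MS with channel sums equalised.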

[1] = compound: CC(=O)c1cnc2ccc(-c3cc(Cl)c(O)c(Cl)c3)nc2c1N[C@H]1CC[C@H](CN(C)C)CC1
How it was run: as §1

ralimetinib = compound: CC(C)(C)Cn1c(N)nc2ccc(-c3[nH]c(C(C)(C)C)nc3-c3ccc(F)cc3)nc21 [ralimetinib]
How it was run: as §1

[2] = compound: CC(C)(O)CC(=O)NCCn1ccc2ncnc(Nc3ccc(Oc4cccc(C(F)(F)F)c4)c(Cl)c3)c21
How it was run: as §1

[3] = compound: CC(C)C1=C2N=C(C=C(N2N=C1)NCC3=CC=CC=C3)NCCCCCCN
How it was run: as §1

[4] = compound: CC1=C(C(CC(=O)N1)C2=CC=C(C=C2)C(F)(F)F)C(=O)NC3=C(C=C4C(=C3)C=NN4)F
How it was run: as §1

[5] = compound: CC1=C(C2=C(C=C1)C(=O)C3=CC=CC=C3N2CCCN)C
How it was run: as §1

[6] = compound: CC1=C(C=C(C=C1)NC(=O)C2=CC(=CC=C2)C(C)(C)C#N)NC3=CC4=C(C=C3)N=CN(C4=O)C
How it was run: as §1

[7] = compound: CC1=C(C=C(C=C1)NC(=O)C2=CC(=CC=C2)N(C)C)NC(=O)C3=CC=C(C=C3)O
How it was run: as §1

[8] = compound: CC1=CC=C(C=C1)SC2=C3C=C(SC3=CN=C2)C(=O)N
How it was run: as §1

vemurafenib = compound: CCCS(=O)(=O)Nc1ccc(F)c(C(=O)c2c[nH]c3ncc(-c4ccc(Cl)cc4)cc23)c1F [vemurafenib]
How it was run: as §1

[9] = compound: CCCS(=O)(=O)Nc1ccc(F)c(C(=O)c2c[nH]c3ncc(Cl)cc23)c1F
How it was run: as §1

barasertib = compound: CCN(CCCOc1ccc2c(Nc3cc(CC(=O)Nc4cccc(F)c4)[nH]n3)ncnc2c1)CCOP(=O)(O)O [barasertib]
How it was run: as §1

[10] = compound: CC[C@@H]1C(=O)N(C)c2cnc(Nc3ccc(C(=O)NC4CCN(C)CC4)cc3OC)nc2N1C1CCCC1
How it was run: as §1

volasertib = compound: CC[C@@H]1C(=O)N(C)c2cnc(Nc3ccc(C(=O)N[C@H]4CC[C@H](N5CCN(CC6CC6)CC5)CC4)cc3OC)nc2N1C(C)C [volasertib]
How it was run: as §1

[11] = compound: CCn1c(C(=O)N(C2CC2)C2CC2)cc2c3c(ncn3C)c(Nc3cc(C)n(C)n3)nc21
How it was run: as §1

[12] = compound: CCn1cc(-c2ccnc3[nH]c(-c4cccc(CN(C)C)c4)cc23)c(-c2ccc(NC(=O)N(C)C)cc2)n1
How it was run: as §1

[13] = compound: CN1CCC(CNc2ccc3ncc(-c4cccc(OC(F)(F)F)c4)n3n2)CC1
How it was run: as §1

saracatinib = compound: CN1CCN(CCOc2cc(OC3CCOCC3)c3c(Nc4c(Cl)ccc5c4OCO5)ncnc3c2)CC1 [saracatinib]
How it was run: as §1

sotrastaurin = compound: CN1CCN(c2nc(C3=C(c4c[nH]c5ccccc45)C(=O)NC3=O)c3ccccc3n2)CC1 [sotrastaurin]
How it was run: as §1

Measured: log2 fold change

NEK7 (UniProt Q8TDX7)
Sequence of UniProt Q8TDX7 (Q8TDX7 whole entry, looked up): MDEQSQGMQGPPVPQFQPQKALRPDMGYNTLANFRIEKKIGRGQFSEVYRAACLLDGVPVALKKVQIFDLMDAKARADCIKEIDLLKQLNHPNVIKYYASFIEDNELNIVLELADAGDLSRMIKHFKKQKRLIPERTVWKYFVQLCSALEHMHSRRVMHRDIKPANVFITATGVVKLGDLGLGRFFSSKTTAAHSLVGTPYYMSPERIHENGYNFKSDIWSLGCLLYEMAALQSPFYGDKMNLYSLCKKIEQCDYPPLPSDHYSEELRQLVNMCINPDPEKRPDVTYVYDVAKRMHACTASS
inactive: ibrutinib 0.041 | [1] -0.041 | ralimetinib 0.063 | [2] -0.016 | [3] 0.034 | [4] -0.015 | [5] -0.048 | [6] -0.043 | [7] 0.053 | [8] 0.002 | vemurafenib 0.086 | [9] 0.024 | barasertib 0.002 | [10] -0.006 | volasertib -0.091 | [11] -0.025 | [12] -0.13 | [13] 0.041 | saracatinib 0.013 | sotrastaurin 0.04

NDC1 (UniProt Q9BTX1)
inactive: ibrutinib 0.009 | [1] -0.02 | ralimetinib 0.007 | [2] -0.012 | [3] -0.013 | [4] -0.009 | [5] -0.031 | [6] 0.032 | [7] 0.007 | [8] 0.072 | vemurafenib 0.053 | [9] -0.051 | barasertib 0.075 | [10] 0.081 | volasertib 0.016 | [11] -0.02 | [12] -0.3 | [13] 0.155 | saracatinib 0.032 | sotrastaurin 0.011

NCK1 (UniProt P16333)
inactive: ibrutinib 0.025 | [1] -0.029 | ralimetinib 0.003 | [2] 0.01 | [3] -0.016 | [4] 0.028 | [5] 0.002 | [6] -0.005 | [7] 0.029 | [8] 0 | vemurafenib 0.049 | [9] 0.003 | barasertib -0.008 | [10] 0.068 | volasertib -0.011 | [11] -0.025 | [12] 0.067 | [13] -0.05 | saracatinib 0.015 | sotrastaurin 0.014

NUP205 (UniProt Q92621)
Sequence of UniProt Q92621 (Q92621 whole entry, looked up): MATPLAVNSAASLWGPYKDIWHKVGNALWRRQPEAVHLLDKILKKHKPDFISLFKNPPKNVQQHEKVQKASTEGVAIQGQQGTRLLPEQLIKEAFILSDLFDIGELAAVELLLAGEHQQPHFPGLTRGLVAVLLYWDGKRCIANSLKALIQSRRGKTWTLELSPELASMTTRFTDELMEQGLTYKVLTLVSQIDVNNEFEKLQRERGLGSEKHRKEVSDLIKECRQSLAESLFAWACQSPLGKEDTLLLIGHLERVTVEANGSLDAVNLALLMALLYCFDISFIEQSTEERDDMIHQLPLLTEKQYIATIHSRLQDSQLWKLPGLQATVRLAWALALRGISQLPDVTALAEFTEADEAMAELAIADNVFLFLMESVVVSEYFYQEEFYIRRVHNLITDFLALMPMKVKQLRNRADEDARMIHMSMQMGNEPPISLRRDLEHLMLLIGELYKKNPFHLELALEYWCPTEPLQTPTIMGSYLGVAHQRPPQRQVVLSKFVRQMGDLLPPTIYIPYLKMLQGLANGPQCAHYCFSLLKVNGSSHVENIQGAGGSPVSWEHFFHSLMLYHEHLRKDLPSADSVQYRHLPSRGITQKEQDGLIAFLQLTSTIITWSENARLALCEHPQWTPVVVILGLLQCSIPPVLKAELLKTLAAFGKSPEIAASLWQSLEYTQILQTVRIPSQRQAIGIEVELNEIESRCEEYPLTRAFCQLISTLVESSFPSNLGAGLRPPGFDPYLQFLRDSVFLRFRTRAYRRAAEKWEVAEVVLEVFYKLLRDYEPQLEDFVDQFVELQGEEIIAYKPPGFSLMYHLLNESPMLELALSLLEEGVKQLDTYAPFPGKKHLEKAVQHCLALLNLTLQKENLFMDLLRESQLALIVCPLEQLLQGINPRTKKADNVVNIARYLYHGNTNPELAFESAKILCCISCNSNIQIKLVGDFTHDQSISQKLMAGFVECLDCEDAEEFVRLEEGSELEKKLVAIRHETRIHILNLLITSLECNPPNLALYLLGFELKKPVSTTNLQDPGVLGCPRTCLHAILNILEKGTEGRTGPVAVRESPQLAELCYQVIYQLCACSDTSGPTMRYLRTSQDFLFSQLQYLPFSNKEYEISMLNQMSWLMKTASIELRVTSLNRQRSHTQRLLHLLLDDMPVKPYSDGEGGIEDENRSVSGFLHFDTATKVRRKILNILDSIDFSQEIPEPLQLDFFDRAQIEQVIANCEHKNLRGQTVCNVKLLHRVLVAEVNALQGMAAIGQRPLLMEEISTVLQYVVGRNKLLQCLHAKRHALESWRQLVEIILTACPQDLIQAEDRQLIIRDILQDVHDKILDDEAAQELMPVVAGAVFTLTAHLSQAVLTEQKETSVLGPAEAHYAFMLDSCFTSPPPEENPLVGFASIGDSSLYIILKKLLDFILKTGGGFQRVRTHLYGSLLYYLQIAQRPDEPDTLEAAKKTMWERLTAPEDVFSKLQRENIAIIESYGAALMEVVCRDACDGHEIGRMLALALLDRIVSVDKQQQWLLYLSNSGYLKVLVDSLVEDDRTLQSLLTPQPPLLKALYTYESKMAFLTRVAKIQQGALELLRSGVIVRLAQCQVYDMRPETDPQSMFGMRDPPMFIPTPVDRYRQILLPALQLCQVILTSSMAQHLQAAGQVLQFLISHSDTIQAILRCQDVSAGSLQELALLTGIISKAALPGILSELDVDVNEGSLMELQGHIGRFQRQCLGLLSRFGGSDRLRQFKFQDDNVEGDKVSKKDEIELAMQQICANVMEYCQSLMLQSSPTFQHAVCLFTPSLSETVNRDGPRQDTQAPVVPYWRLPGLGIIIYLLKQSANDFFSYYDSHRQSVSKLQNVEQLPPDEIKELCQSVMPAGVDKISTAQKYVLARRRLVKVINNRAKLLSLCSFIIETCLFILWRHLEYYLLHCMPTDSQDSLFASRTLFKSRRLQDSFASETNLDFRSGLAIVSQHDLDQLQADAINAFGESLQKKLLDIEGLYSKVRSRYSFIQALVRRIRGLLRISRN
inactive: ibrutinib 0.015 | [1] 0.026 | ralimetinib 0.026 | [2] -0.006 | [3] -0.036 | [4] 0.003 | [5] 0.022 | [6] 0.026 | [7] 0.017 | [8] 0.008 | vemurafenib 0.007 | [9] 0.017 | barasertib 0.038 | [10] -0.047 | volasertib -0.074 | [11] 0.027 | [12] -0.075 | [13] -0.064 | saracatinib 0.043 | sotrastaurin 0.022

MYD88 isoform 6 (UniProt Q99836)
Sequence of UniProt Q99836 (Q99836 whole entry, looked up): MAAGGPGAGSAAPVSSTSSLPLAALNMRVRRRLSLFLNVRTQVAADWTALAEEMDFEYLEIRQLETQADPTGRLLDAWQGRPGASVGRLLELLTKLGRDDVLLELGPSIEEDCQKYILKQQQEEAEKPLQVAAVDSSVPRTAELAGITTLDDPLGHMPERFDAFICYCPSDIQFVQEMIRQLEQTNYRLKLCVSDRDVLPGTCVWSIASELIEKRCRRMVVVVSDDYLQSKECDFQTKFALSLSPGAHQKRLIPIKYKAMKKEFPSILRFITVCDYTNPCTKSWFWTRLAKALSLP
inactive: ibrutinib 0.044 | [1] 0.003 | ralimetinib 0.022 | [2] 0.005 | [3] 0.024 | [4] 0.002 | [5] -0.028 | [6] -0.009 | [7] -0.024 | [8] -0.029 | vemurafenib -0.031 | [9] 0.01 | barasertib -0.002 | [10] -0.042 | volasertib -0.075 | [11] 0.022 | [12] -0.009 | [13] -0.013 | saracatinib 0.009 | sotrastaurin 0.05

NTMT1 (UniProt Q9BV86)
inactive: ibrutinib -0.025 | [1] 0.022 | ralimetinib -0.025 | [2] -0.018 | [3] 0 | [4] -0.005 | [5] -0.01 | [6] -0.008 | [7] 0.047 | [8] 0.01 | vemurafenib 0.023 | [9] 0.026 | barasertib 0.026 | [10] -0.029 | volasertib -0.024 | [11] 0.015 | [12] 0.055 | [13] -0.101 | saracatinib 0.008 | sotrastaurin 0.056

MYCBP2 (UniProt O75592)
inactive: ibrutinib 0.014 | [1] -0.027 | ralimetinib 0.033 | [2] -0.085 | [3] 0.014 | [4] 0.016 | [5] -0.028 | [6] 0.028 | [7] 0.036 | [8] -0.033 | vemurafenib -0.026 | [9] 0.036 | barasertib 0.037 | [10] 0.017 | volasertib -0.019 | [11] -0.01 | [12] -0.117 | [13] 0.083 | saracatinib 0.033 | sotrastaurin -0.029

NFATC2IP (UniProt Q8NCF5)
Sequence of UniProt Q8NCF5 (Q8NCF5 whole entry, looked up): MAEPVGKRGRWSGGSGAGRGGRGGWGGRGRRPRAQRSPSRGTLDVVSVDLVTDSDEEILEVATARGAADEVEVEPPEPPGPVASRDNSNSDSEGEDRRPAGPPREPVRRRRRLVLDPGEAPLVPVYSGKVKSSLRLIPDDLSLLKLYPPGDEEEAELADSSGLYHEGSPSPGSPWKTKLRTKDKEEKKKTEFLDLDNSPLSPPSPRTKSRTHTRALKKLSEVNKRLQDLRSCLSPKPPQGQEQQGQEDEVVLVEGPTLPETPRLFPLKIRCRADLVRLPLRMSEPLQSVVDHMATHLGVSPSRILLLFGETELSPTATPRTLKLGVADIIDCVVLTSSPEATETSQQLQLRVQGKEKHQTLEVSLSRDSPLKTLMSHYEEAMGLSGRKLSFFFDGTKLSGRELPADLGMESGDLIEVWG
inactive: ibrutinib 0.015 | [1] -0.037 | ralimetinib 0 | [2] -0.052 | [3] 0.01 | [4] -0.021 | [5] -0.019 | [6] -0.047 | [7] 0.013 | [8] 0.011 | vemurafenib -0.024 | [9] 0.069 | barasertib 0.041 | [10] 0.033 | volasertib 0.006 | [11] 0 | [12] 0.076 | [13] -0.031 | saracatinib 0.003 | sotrastaurin -0.004

MT-ND1 (UniProt P03886)
inactive: ibrutinib 0.032 | [1] -0.006 | ralimetinib 0.061 | [2] -0.101 | [3] -0.052 | [4] 0.056 | [5] -0.007 | [6] 0.055 | [7] -0.005 | [8] 0.088 | vemurafenib -0.074 | [9] 0.012 | barasertib 0.056 | [10] -0.068 | volasertib -0.04 | [11] -0.096 | [12] -0.355 | [13] 0.066 | saracatinib 0.075 | sotrastaurin 0.038

NUDT4 isoform 2 (UniProt Q9NZJ9)
Sequence of UniProt Q9NZJ9 (Q9NZJ9 whole entry, looked up): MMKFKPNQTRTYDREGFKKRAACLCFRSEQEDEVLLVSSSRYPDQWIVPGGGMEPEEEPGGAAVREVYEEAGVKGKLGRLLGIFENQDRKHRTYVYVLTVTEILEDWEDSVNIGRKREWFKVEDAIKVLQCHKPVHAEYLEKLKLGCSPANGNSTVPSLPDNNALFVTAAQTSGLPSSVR
inactive: ibrutinib -0.006 | [1] 0.002 | ralimetinib 0.035 | [2] -0.044 | [3] -0.006 | [4] 0.016 | [5] -0.054 | [6] 0.034 | [7] 0.024 | [8] -0.024 | vemurafenib 0.009 | [9] 0.021 | barasertib -0.05 | [10] 0.013 | volasertib 0.005 | [11] -0.018 | [12] -0.068 | [13] 0.058 | saracatinib 0.076 | sotrastaurin 0

NOB1 (UniProt Q9ULX3)
Sequence of UniProt Q9ULX3 (Q9ULX3 whole entry, looked up): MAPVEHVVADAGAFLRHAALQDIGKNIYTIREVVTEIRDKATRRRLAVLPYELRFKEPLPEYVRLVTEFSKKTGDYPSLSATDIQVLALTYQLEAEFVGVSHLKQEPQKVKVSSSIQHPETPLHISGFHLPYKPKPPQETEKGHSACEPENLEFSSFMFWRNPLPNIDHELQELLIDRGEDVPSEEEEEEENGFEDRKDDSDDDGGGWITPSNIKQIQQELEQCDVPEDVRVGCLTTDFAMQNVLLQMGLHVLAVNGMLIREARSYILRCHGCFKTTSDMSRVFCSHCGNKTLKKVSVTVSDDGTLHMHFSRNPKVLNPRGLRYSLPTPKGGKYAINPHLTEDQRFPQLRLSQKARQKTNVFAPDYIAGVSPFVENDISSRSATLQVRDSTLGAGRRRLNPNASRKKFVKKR
inactive: ibrutinib -0.005 | [1] 0.018 | ralimetinib -0.028 | [2] 0.014 | [3] 0.013 | [4] -0.001 | [5] -0.046 | [6] 0.03 | [7] 0.019 | [8] 0.004 | vemurafenib -0.002 | [9] 0.032 | barasertib -0.053 | [10] -0.045 | volasertib -0.02 | [11] -0.003 | [13] -0.102 | saracatinib 0.018 | sotrastaurin -0.009
active: [12] 0.274

PAK1 (UniProt Q13153)
Sequence of UniProt Q13153 (Q13153 whole entry, looked up): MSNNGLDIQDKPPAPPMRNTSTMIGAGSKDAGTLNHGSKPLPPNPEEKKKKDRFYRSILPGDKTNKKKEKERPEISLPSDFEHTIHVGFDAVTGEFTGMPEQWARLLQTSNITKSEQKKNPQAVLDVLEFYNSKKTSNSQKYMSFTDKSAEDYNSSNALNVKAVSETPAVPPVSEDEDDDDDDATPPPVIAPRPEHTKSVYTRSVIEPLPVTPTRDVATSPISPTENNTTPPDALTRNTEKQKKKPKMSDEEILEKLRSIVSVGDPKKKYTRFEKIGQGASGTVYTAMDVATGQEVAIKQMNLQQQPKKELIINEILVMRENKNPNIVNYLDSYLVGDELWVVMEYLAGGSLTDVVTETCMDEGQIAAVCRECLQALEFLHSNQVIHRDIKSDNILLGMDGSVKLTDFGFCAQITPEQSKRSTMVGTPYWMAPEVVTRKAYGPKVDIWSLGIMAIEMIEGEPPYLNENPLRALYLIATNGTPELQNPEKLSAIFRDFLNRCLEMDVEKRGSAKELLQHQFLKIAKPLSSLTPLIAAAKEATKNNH
inactive: ibrutinib 0.067 | [1] -0.011 | ralimetinib 0.001 | [2] 0.004 | [3] -0.108 | [4] -0.003 | [5] -0.018 | [6] 0.041 | [7] 0.008 | [8] 0.009 | vemurafenib -0.013 | [9] 0.001 | barasertib -0.001 | [10] -0.002 | volasertib 0.023 | [11] -0.011 | [12] 0.013 | [13] 0.06 | saracatinib 0 | sotrastaurin -0.054

NOA1 (UniProt Q8NC60)
inactive: ibrutinib -0.024 | [1] -0.025 | ralimetinib 0.002 | [2] 0.034 | [3] 0.005 | [4] -0.064 | [5] -0.02 | [6] 0.002 | [7] -0.001 | [8] 0.02 | vemurafenib 0.041 | [9] -0.009 | barasertib 0.043 | [10] 0.029 | volasertib -0.024 | [11] -0.083 | [12] -0.229 | [13] 0.028 | saracatinib 0.016 | sotrastaurin 0.037

NUB1 (UniProt Q9Y5A7)
inactive: ibrutinib -0.001 | [1] 0.022 | ralimetinib -0.003 | [2] 0.018 | [3] -0.027 | [4] 0.014 | [5] -0.009 | [6] -0.028 | [7] 0.008 | [8] 0.02 | vemurafenib -0.007 | [9] 0.011 | barasertib 0.028 | [10] -0.052 | volasertib -0.056 | [11] 0 | [12] 0.008 | [13] -0.048 | saracatinib -0.009 | sotrastaurin 0.021

NUSAP1 (UniProt Q9BXS6)
Sequence of UniProt Q9BXS6 (Q9BXS6 whole entry, looked up): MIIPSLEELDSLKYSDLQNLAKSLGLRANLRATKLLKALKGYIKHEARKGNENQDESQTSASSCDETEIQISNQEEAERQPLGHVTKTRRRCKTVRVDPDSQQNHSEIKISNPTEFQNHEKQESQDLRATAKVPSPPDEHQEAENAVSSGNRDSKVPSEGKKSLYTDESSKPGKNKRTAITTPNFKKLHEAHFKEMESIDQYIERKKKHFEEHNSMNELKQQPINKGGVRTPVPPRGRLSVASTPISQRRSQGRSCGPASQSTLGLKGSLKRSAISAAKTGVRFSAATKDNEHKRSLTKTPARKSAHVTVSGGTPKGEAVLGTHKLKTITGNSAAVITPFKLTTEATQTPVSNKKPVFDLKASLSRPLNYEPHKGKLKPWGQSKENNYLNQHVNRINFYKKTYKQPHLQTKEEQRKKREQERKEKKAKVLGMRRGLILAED
inactive: ibrutinib -0.003 | [1] -0.022 | ralimetinib 0.023 | [2] -0.014 | [3] -0.006 | [4] -0.02 | [5] -0.017 | [6] -0.004 | [7] 0.016 | [8] -0.023 | vemurafenib 0.001 | [9] 0.009 | barasertib -0.002 | [10] 0.073 | volasertib 0.004 | [11] -0.009 | [13] 0.189 | saracatinib 0.019 | sotrastaurin -0.001
active: [12] -0.399

NNMT (UniProt P40261)
Sequence of UniProt P40261 (P40261 whole entry, looked up): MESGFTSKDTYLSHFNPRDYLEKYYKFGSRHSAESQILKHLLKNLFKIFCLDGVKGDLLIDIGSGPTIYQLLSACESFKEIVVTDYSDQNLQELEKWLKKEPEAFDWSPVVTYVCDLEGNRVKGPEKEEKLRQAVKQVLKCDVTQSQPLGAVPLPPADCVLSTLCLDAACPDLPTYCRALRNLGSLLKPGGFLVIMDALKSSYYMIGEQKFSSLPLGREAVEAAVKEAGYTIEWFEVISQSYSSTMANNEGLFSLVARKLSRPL
inactive: ibrutinib -0.026 | [1] -0.037 | ralimetinib 0.011 | [2] -0.019 | [3] -0.05 | [4] -0.053 | [5] 0.026 | [6] 0.06 | [7] 0.016 | [8] -0.034 | vemurafenib 0.024 | [9] -0.036 | barasertib -0.059 | [10] 0.008 | volasertib 0.056 | [11] 0.015 | [12] -0.062 | [13] 0.03 | saracatinib -0.043 | sotrastaurin 0.021
